{"source": "paper PMC7819943", "about": "“Rice protein-binding microarrays: a tool to detect cis-acting elements near promoter regions in rice”", "note": "The full ranking holds about 68,000 sequences; the median of “fluorescence intensity (a.u.)” is about 9,100, and the highest 2% start at about 16,000. Shown is part of a subset that was picked to be rich in the highest values.", "data": [{"target": "OsWRKY34 (Oryza sativa, UniProt Q0JBA9 1-250)", "sequence (Q0JBA9 entry or part of it)": "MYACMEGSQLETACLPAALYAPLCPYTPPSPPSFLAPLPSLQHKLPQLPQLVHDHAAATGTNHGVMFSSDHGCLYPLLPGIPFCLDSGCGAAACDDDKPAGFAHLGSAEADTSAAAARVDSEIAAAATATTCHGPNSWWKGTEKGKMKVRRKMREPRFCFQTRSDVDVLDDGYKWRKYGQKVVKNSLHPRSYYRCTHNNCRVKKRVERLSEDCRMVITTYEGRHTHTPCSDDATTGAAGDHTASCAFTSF", "test": "protein-binding microarray (RPBM); PBS, 2% BSA, 51.3 ng/ul salmon testes DNA, 50 uM zinc acetate, 200 nM TF, 25 C, 1 h; high values mean tight binding", "conditions": "protein: recombinant; tags: N-terminal polyhistidine and DsRed monomer fusion (pET32a); label: CyDye5-dUTP incorporated in the synthesized complementary strand; 3' TTTTT single-stranded linker to array surface; dsDNA, one strand shown", "how_it_was_run": "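In PBS with 2% BSA, salmon testes DNA and 50 µM zinc acetate, 200 nM protein was incubated on a custom Agilent array at 25 °C for 1 h and then washed off. The array had been made double-stranded by primer extension with Cy5-dUTP and blocked with 2% BSA. The proteins were transcription factors fused N-terminally to polyhistidine and DsRed, expressed in E. coli BL21-CodonPlus and purified on Ni–NTA. The binding signal is per-feature fluorescence intensity (arbitrary units) from an Axon 4000B scanner.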", "values": [{"sequence": "ACTTTCTTTTTGGGCCTGAAACCACGACGGCCCTTTGTTCCGGAGTCACCTAGTGCAG", "binding signal": "8760 fluorescence intensity (a.u.)"}, {"sequence": "TTAACCACAGTGCCGTTCTCTAGCCACCATCTCAGCAGCACGGAGTCACCTAGTGCAG", "binding signal": "8220 fluorescence intensity (a.u.)"}, {"sequence": "TTTCTTGTTTTCTTCTCATTCTTCTTTTTTTTCTTTCTTCCGGAGTCACCTAGTGCAG", "binding signal": "14700 fluorescence intensity (a.u.)"}, {"sequence": "TTTCTAGATGTCTACGCGTTATCAGCATGTTGATGTCTACCGGAGTCACCTAGTGCAG", "binding signal": "8460 fluorescence intensity (a.u.)"}, {"sequence": "CCAGCTGTGTGTGTGCACGCGGTTTTCCAATCGATTCTTCCGGAGTCACCTAGTGCAG", "binding signal": "9270 fluorescence intensity (a.u.)"}, {"sequence": "GATTGCTTTGTGGGTGTATGGTTCATCTTCAATGGTTTACCGGAGTCACCTAGTGCAG", "binding signal": "8030 fluorescence intensity (a.u.)"}, {"sequence": "TGCTCAACATCCATCTTTCTTTCTTTCTTTTTCTCTTTTTCGGAGTCACCTAGTGCAG", "binding signal": "11300 fluorescence intensity (a.u.)"}, {"sequence": "TCTTCTGAGTTCTTGTGTTTTCATACGTGCCAATCAAATGCGGAGTCACCTAGTGCAG", "binding signal": "8310 fluorescence intensity (a.u.)"}, {"sequence": "AGTCTGGATTCTTGGAGGTCAACTTTGGTCAACGGTGGGGCGGAGTCACCTAGTGCAG", "binding signal": "14200 fluorescence intensity (a.u.)"}, {"sequence": "GCTCAGCTCTTCACTTCTGCTGCATTCACACCACCACACTCGGAGTCACCTAGTGCAG", "binding signal": "9310 fluorescence intensity (a.u.)"}, {"sequence": "TCATTGCTCTCTGTGTTTCTCCGCTATGCCGCCACGTCTTCGGAGTCACCTAGTGCAG", "binding signal": "16700 fluorescence intensity (a.u.)"}, {"sequence": "CCACTCACCACGCGCGCTGCCCGCTTGCCTCCTCTGCCCACGGAGTCACCTAGTGCAG", "binding signal": "10200 fluorescence intensity (a.u.)"}, {"sequence": "GGGGATCGGAGGGTGGGGATACGCATGGTGGATGGTAGTGCGGAGTCACCTAGTGCAG", "binding signal": "12600 fluorescence intensity (a.u.)"}, {"sequence": "TCCTATGTTTTTCCTGCGGTCCAATCAAACGGTCATTCTTCGGAGTCACCTAGTGCAG", "binding signal": "12300 fluorescence intensity (a.u.)"}, {"sequence": "TACTTGCACTTTACTATATTCTTGCTGTTACGCACCACATCGGAGTCACCTAGTGCAG", "binding signal": "14600 fluorescence intensity (a.u.)"}, {"sequence": "ATTGGGCTGGAATGAGATTCACGGGAGGGTAACTGGCGGTCGGAGTCACCTAGTGCAG", "binding signal": "12300 fluorescence intensity (a.u.)"}, {"sequence": "ATCATTTGTCTCGCGACGAAAACTTGCGTTGACCACCCACCGGAGTCACCTAGTGCAG", "binding signal": "17500 fluorescence intensity (a.u.)"}, {"sequence": "ACGTGTTTGACCATTCGTTTTATTCAAATCATTTAAGTAACGGAGTCACCTAGTGCAG", "binding signal": "9230 fluorescence intensity (a.u.)"}, {"sequence": "TTTGTGTGTGTGTTGTTGGTCGGGTGGGGTCGCCGGCGCCCGGAGTCACCTAGTGCAG", "binding signal": "20100 fluorescence intensity (a.u.)"}, {"sequence": "GCAAACTTTATTGCTCCGCGTTCTTCCTTTCTCTGTGTTTCGGAGTCACCTAGTGCAG", "binding signal": "8910 fluorescence intensity (a.u.)"}, {"sequence": "CGATACTTTCATGGGTGGGTCCTATGTTGCACGGTTGGTTCGGAGTCACCTAGTGCAG", "binding signal": "22900 fluorescence intensity (a.u.)"}, {"sequence": "TATATGTAAGCTACTTTTGTCCTATACATAAATTACTTTTCGGAGTCACCTAGTGCAG", "binding signal": "8580 fluorescence intensity (a.u.)"}, {"sequence": "TTTTCTCTGTTTACTTTTTTTTTATTATTTTTTTGCGCCGCGGAGTCACCTAGTGCAG", "binding signal": "8240 fluorescence intensity (a.u.)"}, {"sequence": "ACTTTTGGTGGACCTTGGTTGTTTGGTCTGTTTCTCTCAGCGGAGTCACCTAGTGCAG", "binding signal": "8680 fluorescence intensity (a.u.)"}, {"sequence": "TTTGCATTTATTTTTCATTGTTTCCGTCACTTTAGAAATTCGGAGTCACCTAGTGCAG", "binding signal": "8260 fluorescence intensity (a.u.)"}, {"sequence": "AGAGTTTGGCATACTCCTACGTATCATTGTCGACCTTTAGCGGAGTCACCTAGTGCAG", "binding signal": "8340 fluorescence intensity (a.u.)"}, {"sequence": "CCCTAAACAGGTCAACCTCAGGTGTTGACTAGAGTACTAGCGGAGTCACCTAGTGCAG", "binding signal": "8290 fluorescence intensity (a.u.)"}, {"sequence": "ATTATTAATAAAACTCATTCTATAACTCTGGACTAATTCGCGGAGTCACCTAGTGCAG", "binding signal": "8200 fluorescence intensity (a.u.)"}, {"sequence": "AGATGATGTCATTGACCATACAAGTTGAAAATAGGAGCAACGGAGTCACCTAGTGCAG", "binding signal": "63300 fluorescence intensity (a.u.)"}, {"sequence": "CTCTCTCTCTGCTGCTGCTCTCTAATCAGTAACCAGTAGTCGGAGTCACCTAGTGCAG", "binding signal": "9580 fluorescence intensity (a.u.)"}, {"sequence": "GTTAACTTGCTTATATGGTACTAGAAGAAAAACTTAATGGCGGAGTCACCTAGTGCAG", "binding signal": "64900 fluorescence intensity (a.u.)"}, {"sequence": "CTTTTTTTCCAACGTTTGACCATTTGTCTTATTCAAAAAACGGAGTCACCTAGTGCAG", "binding signal": "8560 fluorescence intensity (a.u.)"}, {"sequence": "CCCGCTCGCTCTCGTGCTGTCCGCCGACCTCAGCTCGCTCCGGAGTCACCTAGTGCAG", "binding signal": "10000 fluorescence intensity (a.u.)"}, {"sequence": "TTCTGAATGTGATTGAATTAATTGGACTTGCGTTGACCTTCGGAGTCACCTAGTGCAG", "binding signal": "11700 fluorescence intensity (a.u.)"}, {"sequence": "GTGCATGTGTAGGGAGGGCACAATGGAGGGGTGTTTTTTTCGGAGTCACCTAGTGCAG", "binding signal": "15000 fluorescence intensity (a.u.)"}, {"sequence": "CTGGTCGTCGCTGCTCCGCGTGCCGGTCGGGGTGGGTGGGCGGAGTCACCTAGTGCAG", "binding signal": "20100 fluorescence intensity (a.u.)"}, {"sequence": "AATGGATATCAGGATATGAAGCTCAAAGTTATCGGTTATTCGGAGTCACCTAGTGCAG", "binding signal": "8240 fluorescence intensity (a.u.)"}, {"sequence": "GCCATGGGGTTGACTCTCTGGGTGTTCTTGGTTTCTTGGCCGGAGTCACCTAGTGCAG", "binding signal": "10500 fluorescence intensity (a.u.)"}, {"sequence": "TATATATATATATATATATATATATATATATATAAAGAGACGGAGTCACCTAGTGCAG", "binding signal": "11100 fluorescence intensity (a.u.)"}, {"sequence": "AAACAAACACAGAGCTTCTCTCCTCTGTTCTCCTTCTCTGCGGAGTCACCTAGTGCAG", "binding signal": "8090 fluorescence intensity (a.u.)"}, {"sequence": "GGAGGTGGAAAATCTTTGTTTTTTTCCTGGTTACGATCTCCGGAGTCACCTAGTGCAG", "binding signal": "9150 fluorescence intensity (a.u.)"}, {"sequence": "TATACAATTGCCTTACCTGTCCCCACCTGTCACATGCCTCCGGAGTCACCTAGTGCAG", "binding signal": "9460 fluorescence intensity (a.u.)"}]}]}
